A number with no mark means an inactive call.

Sequence of UniProt Q14694 (Q14694 whole entry): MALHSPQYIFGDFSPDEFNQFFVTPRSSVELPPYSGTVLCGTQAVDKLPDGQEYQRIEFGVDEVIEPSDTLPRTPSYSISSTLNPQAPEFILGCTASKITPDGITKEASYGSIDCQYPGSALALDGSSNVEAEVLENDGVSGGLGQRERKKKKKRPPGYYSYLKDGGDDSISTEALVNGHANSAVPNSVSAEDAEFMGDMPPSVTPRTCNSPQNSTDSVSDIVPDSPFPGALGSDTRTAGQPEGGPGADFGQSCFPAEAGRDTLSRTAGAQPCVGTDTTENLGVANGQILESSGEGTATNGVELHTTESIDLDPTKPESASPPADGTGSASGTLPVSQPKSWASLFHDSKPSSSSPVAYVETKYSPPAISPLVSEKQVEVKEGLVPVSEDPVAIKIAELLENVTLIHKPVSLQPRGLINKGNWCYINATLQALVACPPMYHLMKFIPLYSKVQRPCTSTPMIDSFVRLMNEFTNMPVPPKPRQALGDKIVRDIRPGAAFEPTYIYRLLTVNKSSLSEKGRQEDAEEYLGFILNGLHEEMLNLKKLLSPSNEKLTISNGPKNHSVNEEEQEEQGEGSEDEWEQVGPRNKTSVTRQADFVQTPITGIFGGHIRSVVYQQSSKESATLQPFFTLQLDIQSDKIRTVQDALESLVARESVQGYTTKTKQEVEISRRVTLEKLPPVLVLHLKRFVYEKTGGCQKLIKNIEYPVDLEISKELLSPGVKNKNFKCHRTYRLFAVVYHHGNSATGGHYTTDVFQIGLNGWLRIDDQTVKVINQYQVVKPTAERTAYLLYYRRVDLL
Sequence of UniProt Q9Y5K5 (Q9Y5K5 whole entry): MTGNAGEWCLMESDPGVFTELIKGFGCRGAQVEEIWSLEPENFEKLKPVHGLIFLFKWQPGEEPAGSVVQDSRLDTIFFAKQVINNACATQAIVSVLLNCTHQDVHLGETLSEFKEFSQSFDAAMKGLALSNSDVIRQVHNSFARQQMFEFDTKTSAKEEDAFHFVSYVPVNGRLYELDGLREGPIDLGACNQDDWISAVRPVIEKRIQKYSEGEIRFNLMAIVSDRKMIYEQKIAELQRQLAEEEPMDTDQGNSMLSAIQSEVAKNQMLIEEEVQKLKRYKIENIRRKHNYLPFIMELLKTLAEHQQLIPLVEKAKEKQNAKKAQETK
Sequence of UniProt Q9P275 (Q9P275 whole entry): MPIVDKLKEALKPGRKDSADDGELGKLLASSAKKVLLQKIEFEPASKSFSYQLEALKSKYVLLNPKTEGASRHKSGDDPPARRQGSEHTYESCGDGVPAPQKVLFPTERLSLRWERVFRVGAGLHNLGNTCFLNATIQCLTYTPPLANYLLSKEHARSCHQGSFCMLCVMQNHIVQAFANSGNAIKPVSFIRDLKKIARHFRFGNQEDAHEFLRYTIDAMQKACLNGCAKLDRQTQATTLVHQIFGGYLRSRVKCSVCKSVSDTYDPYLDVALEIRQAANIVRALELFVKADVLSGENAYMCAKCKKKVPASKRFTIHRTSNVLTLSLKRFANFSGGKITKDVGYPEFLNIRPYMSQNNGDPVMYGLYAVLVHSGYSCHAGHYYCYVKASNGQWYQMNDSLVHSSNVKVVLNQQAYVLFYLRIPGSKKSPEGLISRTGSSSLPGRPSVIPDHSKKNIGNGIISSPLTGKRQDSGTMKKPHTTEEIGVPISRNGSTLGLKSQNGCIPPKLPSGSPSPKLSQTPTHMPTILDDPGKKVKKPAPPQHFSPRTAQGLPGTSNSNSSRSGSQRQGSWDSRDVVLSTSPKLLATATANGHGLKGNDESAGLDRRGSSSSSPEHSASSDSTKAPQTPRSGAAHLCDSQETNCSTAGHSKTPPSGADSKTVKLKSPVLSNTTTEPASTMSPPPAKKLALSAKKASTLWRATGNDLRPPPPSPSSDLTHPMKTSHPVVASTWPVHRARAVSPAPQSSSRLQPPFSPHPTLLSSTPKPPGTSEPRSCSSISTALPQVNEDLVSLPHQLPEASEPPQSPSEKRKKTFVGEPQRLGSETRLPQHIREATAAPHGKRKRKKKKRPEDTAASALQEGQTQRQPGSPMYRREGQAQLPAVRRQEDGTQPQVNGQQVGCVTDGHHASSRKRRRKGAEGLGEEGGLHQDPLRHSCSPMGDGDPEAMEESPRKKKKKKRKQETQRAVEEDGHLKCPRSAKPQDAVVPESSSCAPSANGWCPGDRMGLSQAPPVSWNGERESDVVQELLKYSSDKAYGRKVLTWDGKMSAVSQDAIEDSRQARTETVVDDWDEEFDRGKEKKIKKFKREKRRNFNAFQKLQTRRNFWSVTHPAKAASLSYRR
Sequence of UniProt Q9UPU5 (Q9UPU5 whole entry): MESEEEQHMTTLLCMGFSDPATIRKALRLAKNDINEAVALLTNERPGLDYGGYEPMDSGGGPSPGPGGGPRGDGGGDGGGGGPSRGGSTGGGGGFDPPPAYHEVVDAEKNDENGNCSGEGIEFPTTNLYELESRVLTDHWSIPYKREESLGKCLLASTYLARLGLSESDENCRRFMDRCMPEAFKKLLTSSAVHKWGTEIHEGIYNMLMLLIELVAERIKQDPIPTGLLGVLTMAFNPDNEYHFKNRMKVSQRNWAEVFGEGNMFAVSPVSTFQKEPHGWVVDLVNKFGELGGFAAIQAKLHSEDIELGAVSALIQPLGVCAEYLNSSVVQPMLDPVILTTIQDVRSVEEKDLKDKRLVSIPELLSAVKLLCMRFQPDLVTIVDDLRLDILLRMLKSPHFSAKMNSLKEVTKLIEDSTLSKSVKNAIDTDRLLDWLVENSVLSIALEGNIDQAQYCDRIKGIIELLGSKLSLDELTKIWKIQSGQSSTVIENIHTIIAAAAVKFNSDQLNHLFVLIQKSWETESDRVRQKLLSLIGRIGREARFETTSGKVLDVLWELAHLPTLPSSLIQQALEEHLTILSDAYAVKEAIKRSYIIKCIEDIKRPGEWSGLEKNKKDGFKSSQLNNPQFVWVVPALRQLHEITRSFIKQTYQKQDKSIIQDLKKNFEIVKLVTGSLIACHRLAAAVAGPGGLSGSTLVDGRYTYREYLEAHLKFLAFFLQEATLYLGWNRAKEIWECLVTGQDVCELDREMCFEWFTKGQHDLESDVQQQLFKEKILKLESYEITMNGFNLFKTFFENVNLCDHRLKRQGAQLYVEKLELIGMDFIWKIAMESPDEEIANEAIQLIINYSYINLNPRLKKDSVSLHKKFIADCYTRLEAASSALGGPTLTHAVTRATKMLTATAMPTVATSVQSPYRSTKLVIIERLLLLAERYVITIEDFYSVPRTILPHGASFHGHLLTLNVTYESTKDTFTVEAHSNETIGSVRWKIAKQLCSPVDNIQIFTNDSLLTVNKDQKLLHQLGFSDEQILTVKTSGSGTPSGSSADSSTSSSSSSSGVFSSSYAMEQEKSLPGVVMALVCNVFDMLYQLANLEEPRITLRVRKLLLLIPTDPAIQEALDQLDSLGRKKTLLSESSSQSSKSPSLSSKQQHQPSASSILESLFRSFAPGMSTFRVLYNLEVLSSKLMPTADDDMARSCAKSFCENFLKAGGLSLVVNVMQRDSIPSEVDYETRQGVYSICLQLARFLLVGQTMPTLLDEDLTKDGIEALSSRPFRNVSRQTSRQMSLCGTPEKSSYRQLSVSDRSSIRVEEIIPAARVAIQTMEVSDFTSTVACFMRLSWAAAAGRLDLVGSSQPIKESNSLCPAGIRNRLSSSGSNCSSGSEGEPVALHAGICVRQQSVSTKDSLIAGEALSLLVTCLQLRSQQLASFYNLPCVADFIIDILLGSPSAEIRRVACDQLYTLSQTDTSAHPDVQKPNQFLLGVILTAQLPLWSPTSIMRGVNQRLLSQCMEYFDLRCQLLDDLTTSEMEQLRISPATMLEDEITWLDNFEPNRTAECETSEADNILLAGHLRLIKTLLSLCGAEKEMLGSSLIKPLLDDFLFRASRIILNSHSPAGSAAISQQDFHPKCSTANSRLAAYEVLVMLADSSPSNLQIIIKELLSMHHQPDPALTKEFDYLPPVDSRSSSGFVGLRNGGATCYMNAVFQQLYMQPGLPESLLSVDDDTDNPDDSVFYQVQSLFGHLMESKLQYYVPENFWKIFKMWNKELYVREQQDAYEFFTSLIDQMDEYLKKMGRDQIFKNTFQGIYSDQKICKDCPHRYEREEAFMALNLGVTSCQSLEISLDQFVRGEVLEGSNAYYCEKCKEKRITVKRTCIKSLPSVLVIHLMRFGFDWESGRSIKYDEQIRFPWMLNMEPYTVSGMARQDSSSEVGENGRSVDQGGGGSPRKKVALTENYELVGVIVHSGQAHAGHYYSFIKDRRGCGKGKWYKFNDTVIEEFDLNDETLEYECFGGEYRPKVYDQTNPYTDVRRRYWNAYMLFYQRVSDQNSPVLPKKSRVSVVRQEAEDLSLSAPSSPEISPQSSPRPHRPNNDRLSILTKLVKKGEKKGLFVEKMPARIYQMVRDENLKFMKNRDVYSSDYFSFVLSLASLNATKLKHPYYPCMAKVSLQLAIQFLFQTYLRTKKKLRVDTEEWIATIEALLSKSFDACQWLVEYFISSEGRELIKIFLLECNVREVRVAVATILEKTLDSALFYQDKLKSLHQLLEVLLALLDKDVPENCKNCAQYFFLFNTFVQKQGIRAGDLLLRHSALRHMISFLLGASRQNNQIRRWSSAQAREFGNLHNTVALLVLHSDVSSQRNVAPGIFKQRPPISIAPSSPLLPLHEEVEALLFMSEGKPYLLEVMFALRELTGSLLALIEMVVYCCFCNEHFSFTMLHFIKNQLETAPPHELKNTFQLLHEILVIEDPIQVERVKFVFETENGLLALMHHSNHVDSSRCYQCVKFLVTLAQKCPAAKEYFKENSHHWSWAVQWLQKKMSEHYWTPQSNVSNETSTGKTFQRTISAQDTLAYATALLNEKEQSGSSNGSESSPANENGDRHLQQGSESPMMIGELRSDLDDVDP

Compound in the first assay: ClCC(=O)NC1(CCCC1)C#N
Nature of the assay: log2 ratio of Biotin-Ahx-Ub-VS probe labelling (compound/DMSO); higher = less target engagement, active = hit call of the paper (q ≤ 0.05, log2 ratio ≤ -1). The following applies: compound concentration: 50uM; treatment time: 3 h. The protocol:
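Round 2 competitive ABPP in HEK293T lysate. Compounds were tested at 50 and 200 µM for 3 h, followed by Biotin-Ahx-Ub-VS enrichment and diaPASEF LC-MS/MS. Values are the average log2 ratio (compound/DMSO) from an unpaired t-test (n=3 treated, n=26 DMSO).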
Turning to USP38 (UniProt Q8NB14), the “log2 ratio of Biotin-Ahx-Ub-VS probe labelling” value (“log2 ratio” for short) is -0.219.
On the same count and under the same terms, with ATXN3 (UniProt P54252) the figure was -0.261.
On the same count and under the same terms, under OTUD7B (UniProt Q6GQQ9) stands -1.16 (active); under USP36 (UniProt Q9P275), -0.292.
As for UCHL5 (UniProt Q9Y5K5), the “log2 ratio” value was -0.245.
With USP10 (UniProt Q14694), the “log2 ratio” value is -0.0318.
For the target OTUB1 (UniProt Q96FW1), the “log2 ratio” value was -0.00568.
Same read-out and setting: with USP24 (UniProt Q9UPU5) the figure was -0.0634; with UniProt Q9UGI0, -0.46.

Still in this assay, the particulars now being: compound concentration: 200uM; treatment time: 3 h.
For the target USP38 (UniProt Q8NB14), the “log2 ratio” value is -0.177.
Same read-out and setting: with ATXN3 (UniProt P54252) the figure was 0.039.
On the same count and under the same terms, with OTUD7B (UniProt Q6GQQ9) the figure was -3.09 (active); with USP36 (UniProt Q9P275), -0.22.
Same read-out and setting: with UCHL5 (UniProt Q9Y5K5) the figure was -0.19; with USP10 (UniProt Q14694), -0.0398; with OTUB1 (UniProt Q96FW1), 0.00171.
Regarding USP24 (UniProt Q9UPU5), the “log2 ratio” value was -0.175.
As for UniProt Q9UGI0, the “log2 ratio” value was 0.243.

The record behind these values is the supplement of paper PMC11732987, “Enantioselective OTUD7B fragment discovery through chemoproteomics screening and high-throughput optimisation” (Communications Chemistry, 2025).
